# Results taken from ChEMBL document CHEMBL1961873, “Compounds: GSK PKIS; Assays: Nanosyn kinase panel” (2012).
# What was measured:
# [1] = target: Serine/threonine-protein kinase 26 (Homo sapiens) (UniProt Q9P289); conditions: at 1 µM;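 also: mean inhibition of MST4 kinase activity, reported from the GSK PKIS inhibitor-set screening panel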
# [2] = target: Serine/threonine-protein kinase PAK 1 (Homo sapiens) (UniProt Q13153); conditions: at 0.1 µM
# [3] = target: Serine/threonine-protein kinase PAK 1 (Homo sapiens) (UniProt Q13153); conditions: at 1 µM
# [4] = target: Serine/threonine-protein kinase PAK 2 (Homo sapiens) (UniProt Q13177); conditions: at 0.1 µM
# [5] = target: Serine/threonine-protein kinase PAK 2 (Homo sapiens) (UniProt Q13177); conditions: at 1 µM
# [6] = target: Serine/threonine-protein kinase PAK 3 (Homo sapiens) (UniProt O75914); conditions: at 0.1 µM
# [7] = target: Serine/threonine-protein kinase PAK 3 (Homo sapiens) (UniProt O75914); conditions: at 1 µM
# [8] = target: Serine/threonine-protein kinase PAK 5 (Homo sapiens) (UniProt Q9P286); conditions: at 0.1 µM
# [9] = target: Serine/threonine-protein kinase PAK 5 (Homo sapiens) (UniProt Q9P286); conditions: at 1 µM
# [10] = target: Serine/threonine-protein kinase PAK 6 (Homo sapiens) (UniProt Q9NQU5); conditions: at 0.1 µM
# [11] = target: Serine/threonine-protein kinase PAK 6 (Homo sapiens) (UniProt Q9NQU5); conditions: at 1 µM
# [12] = test system: Tyrosine-protein kinase ABL1 (Homo sapiens), P00519 [E255K]; conditions: at 0.1 µM
# [13] = test system: Tyrosine-protein kinase ABL1 (Homo sapiens), P00519 [E255K]; conditions: at 1 µM
# [14] = test system: Tyrosine-protein kinase ABL1 (Homo sapiens), P00519 [H396P]; conditions: at 0.1 µM
# [15] = test system: Tyrosine-protein kinase ABL1 (Homo sapiens), P00519 [H396P]; conditions: at 1 µM
# [16] = test system: Tyrosine-protein kinase ABL1 (Homo sapiens), P00519 [M351T]; conditions: at 0.1 µM
# [17] = test system: Tyrosine-protein kinase ABL1 (Homo sapiens), P00519 [M351T]; conditions: at 1 µM
# [18] = test system: Tyrosine-protein kinase ABL1 (Homo sapiens), P00519 [Q252H]; conditions: at 0.1 µM
# [19] = test system: Tyrosine-protein kinase ABL1 (Homo sapiens), P00519 [Q252H]; conditions: at 1 µM
# [20] = test system: Tyrosine-protein kinase ABL1 (Homo sapiens), P00519 [T315I]; conditions: at 0.1 µM
# Serine/threonine-protein kinase 26 (Homo sapiens), sequence (Q9P289 2-416 limits assumed): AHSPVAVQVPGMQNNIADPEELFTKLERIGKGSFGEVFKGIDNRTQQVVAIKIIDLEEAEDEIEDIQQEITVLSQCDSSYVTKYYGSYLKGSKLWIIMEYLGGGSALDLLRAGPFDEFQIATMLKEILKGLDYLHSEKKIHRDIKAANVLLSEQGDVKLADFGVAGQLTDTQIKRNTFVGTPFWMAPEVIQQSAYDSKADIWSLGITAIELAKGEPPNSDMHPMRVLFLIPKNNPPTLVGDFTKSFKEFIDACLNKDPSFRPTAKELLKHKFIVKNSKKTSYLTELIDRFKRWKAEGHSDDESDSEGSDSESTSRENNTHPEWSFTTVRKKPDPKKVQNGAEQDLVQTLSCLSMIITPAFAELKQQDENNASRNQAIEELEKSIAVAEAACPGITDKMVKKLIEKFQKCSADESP
# Serine/threonine-protein kinase PAK 6 (Homo sapiens), sequence (Q9NQU5 whole entry, looked up): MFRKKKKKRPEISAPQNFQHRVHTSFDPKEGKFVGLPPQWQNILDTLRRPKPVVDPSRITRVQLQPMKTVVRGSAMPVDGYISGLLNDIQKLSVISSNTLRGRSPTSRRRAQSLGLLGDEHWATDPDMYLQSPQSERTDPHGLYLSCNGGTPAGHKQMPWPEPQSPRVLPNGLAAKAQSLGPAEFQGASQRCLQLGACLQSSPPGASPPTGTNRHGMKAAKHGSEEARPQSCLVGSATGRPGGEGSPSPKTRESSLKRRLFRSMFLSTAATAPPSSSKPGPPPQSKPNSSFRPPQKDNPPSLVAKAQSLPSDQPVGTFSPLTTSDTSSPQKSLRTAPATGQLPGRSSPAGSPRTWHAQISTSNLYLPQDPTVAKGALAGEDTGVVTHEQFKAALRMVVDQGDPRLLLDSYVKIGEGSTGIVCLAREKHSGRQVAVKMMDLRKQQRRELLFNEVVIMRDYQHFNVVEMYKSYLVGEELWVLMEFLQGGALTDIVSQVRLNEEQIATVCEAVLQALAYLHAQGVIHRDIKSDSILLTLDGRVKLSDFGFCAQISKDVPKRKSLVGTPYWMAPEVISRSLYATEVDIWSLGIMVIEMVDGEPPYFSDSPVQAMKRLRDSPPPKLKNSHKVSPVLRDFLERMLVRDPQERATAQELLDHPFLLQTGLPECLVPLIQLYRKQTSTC
# Serine/threonine-protein kinase PAK 1 (Homo sapiens), sequence (Q13153 whole entry): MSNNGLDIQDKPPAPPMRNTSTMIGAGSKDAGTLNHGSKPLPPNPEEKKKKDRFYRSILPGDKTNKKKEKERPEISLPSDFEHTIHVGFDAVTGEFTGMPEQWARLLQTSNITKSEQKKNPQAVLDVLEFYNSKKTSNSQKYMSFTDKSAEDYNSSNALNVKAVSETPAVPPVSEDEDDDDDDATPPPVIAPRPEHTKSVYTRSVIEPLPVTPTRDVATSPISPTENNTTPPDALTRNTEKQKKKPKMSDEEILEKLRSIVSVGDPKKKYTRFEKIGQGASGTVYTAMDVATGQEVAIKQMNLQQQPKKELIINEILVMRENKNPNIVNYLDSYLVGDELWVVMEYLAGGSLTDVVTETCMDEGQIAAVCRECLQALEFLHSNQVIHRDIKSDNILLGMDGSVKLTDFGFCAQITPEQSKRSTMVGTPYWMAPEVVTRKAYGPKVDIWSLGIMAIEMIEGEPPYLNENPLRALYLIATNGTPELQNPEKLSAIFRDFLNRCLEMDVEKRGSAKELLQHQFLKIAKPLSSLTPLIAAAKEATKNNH
# Serine/threonine-protein kinase PAK 3 (Homo sapiens), sequence (O75914 whole entry, looked up): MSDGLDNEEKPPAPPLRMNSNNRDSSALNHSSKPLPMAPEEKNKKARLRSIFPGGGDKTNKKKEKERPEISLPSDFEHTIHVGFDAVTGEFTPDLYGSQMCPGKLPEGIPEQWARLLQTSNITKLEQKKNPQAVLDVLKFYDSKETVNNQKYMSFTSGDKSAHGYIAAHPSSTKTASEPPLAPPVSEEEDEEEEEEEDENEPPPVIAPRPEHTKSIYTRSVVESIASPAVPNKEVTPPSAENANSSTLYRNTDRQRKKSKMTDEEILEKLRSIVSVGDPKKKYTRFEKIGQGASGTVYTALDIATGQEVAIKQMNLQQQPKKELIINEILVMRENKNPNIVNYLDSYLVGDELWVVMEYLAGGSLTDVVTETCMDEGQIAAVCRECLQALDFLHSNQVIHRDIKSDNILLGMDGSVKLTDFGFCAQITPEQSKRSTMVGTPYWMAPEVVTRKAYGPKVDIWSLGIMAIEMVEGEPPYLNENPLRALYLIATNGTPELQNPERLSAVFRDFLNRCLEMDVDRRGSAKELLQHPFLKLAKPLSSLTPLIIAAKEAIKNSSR
# Serine/threonine-protein kinase PAK 5 (Homo sapiens), sequence (Q9P286 whole entry, looked up): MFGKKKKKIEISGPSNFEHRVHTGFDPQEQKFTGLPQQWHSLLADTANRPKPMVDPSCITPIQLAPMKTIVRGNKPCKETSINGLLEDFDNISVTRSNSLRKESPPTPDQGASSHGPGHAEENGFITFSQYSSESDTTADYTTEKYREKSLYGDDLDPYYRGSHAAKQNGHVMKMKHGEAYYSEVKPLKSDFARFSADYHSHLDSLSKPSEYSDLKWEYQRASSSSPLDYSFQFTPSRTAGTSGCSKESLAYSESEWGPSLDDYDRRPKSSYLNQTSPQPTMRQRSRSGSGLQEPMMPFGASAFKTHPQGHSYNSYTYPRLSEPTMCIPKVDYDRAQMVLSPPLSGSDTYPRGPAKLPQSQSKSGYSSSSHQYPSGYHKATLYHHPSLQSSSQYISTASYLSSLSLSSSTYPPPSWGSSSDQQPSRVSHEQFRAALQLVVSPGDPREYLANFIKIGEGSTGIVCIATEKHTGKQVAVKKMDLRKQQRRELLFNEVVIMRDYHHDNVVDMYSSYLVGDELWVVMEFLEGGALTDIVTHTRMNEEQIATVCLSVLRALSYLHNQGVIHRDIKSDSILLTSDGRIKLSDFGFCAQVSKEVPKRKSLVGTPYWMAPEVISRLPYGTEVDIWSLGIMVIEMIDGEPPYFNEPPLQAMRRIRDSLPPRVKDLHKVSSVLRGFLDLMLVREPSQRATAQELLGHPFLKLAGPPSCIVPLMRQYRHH
# Serine/threonine-protein kinase PAK 2 (Homo sapiens), sequence (Q13177 whole entry): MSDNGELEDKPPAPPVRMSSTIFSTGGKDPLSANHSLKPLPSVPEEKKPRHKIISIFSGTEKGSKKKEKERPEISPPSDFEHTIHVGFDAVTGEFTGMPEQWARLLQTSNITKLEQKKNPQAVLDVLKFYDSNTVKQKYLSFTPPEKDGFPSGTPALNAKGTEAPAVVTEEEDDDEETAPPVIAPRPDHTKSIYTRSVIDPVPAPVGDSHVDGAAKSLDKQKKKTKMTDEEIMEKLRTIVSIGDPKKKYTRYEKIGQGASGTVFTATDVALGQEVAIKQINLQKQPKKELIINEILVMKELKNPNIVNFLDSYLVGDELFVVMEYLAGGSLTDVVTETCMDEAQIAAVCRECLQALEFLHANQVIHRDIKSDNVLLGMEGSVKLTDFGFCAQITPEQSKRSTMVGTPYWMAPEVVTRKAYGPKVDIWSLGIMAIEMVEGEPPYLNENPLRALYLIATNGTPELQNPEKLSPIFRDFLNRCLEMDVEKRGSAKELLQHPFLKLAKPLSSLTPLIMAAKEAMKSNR
SMILES,inhibition [1] [%],inhibition [2] [%],inhibition [3] [%],inhibition [4] [%],inhibition [5] [%],inhibition [6] [%],inhibition [7] [%],inhibition [8] [%],inhibition [9] [%],inhibition [10] [%],inhibition [11] [%],inhibition [12] [%],inhibition [13] [%],inhibition [14] [%],inhibition [15] [%],inhibition [16] [%],inhibition [17] [%],inhibition [18] [%],inhibition [19] [%],inhibition [20] [%]
CCn1c(-c2nonc2N)nc2ccncc21,0.2,6.53,2.38,-0.38,1.82,0.96,1.02,-6.36,-8.04,-9.63,-3.52,1.78,-1.53,-0.24,-0.08,0.64,3.06,3.21,-0.21,-0.01
COc1cc(C)c(NC(=O)CN(C)C)cc1Nc1nc(Nc2cccc(F)c2C(N)=O)c2cc[nH]c2n1,-2.75,2.74,3.36,1.54,1.5,1.84,2.37,-4.59,-5.11,5.11,-2.96,1.11,0.03,2.73,-1.28,1.99,-1.18,2.21,-0.29,1.45
O=C1NC(=O)C(c2ccccc2Cl)=C1Nc1cccc(O)c1,2.65,3.51,3.76,1.94,1.62,2.51,3.3,11.9,-1.3,-0.02,11.2,1.22,1.02,3.02,1.17,-0.23,2.78,2.48,1.91,3.52
COc1cc2ncn(-c3cc(O[C@@H](C)c4ccccc4Cl)c(C(N)=O)s3)c2cc1OC,-7.1,7.98,9.51,1.89,2.93,5.16,5.27,2.62,4.73,-0.86,-1.4,7.11,21.4,9.2,33.8,3.76,29.7,6.57,28.5,3.45
CCCN1CCC(Oc2cc(Nc3nc(Nc4cccc(F)c4C(N)=O)c4cc[nH]c4n3)c(OC)cc2Cl)CC1,2.1,-3.06,1.83,-1.01,-0.56,-0.46,-0.24,6.57,3.44,2.36,6.18,-0.41,2.46,0.38,2.29,2.95,2.4,0.68,5.93,1.91
N#Cc1c(NC(=O)c2cccc3ccccc23)sc2c1CCCC2,1.23,5.02,3.74,0.12,1.16,2.52,3.41,-2.18,-9.6,7.76,1.52,4.44,5.5,4.91,2.88,3.89,3.56,5.46,3.18,2.03
Fc1cccc(COc2ccc(Nc3ncnc4sc(-c5cccs5)cc34)cc2Cl)c1,-0.58,1.63,1.64,-0.69,-1.1,-0.01,2.7,-2.5,-7.05,-3.68,-8.25,0.56,1.97,1.28,3.54,1.53,2.68,0.76,2.11,1.08
Cc1cccc(-c2n[nH]cc2-c2ccc3ncccc3n2)n1,2.02,-2.12,3.22,-2.02,-0.91,0.55,1.22,-7.66,-3.76,-5.68,-8.92,4.1,29.4,5.48,35.5,2.99,35.3,3.21,29.6,-0.61
Nc1nc(-c2ccccn2)c(-c2ccc3ncccc3n2)s1,-0.98,3.7,4.24,1.82,1.66,3.03,3.63,5.99,4.49,-7.45,-5.19,2.57,3.81,3.89,4.78,-0.12,3.17,2.96,3.86,1.93
COc1ccc2cc(-c3c(-c4ccncc4)nc(-c4ccc([S+](C)[O-])cc4)n3C)ccc2c1 (stereo not given),-1.05,4.83,2.57,1.33,1.31,3.03,3.28,-4.32,-3.64,-2.25,-0.4,2.75,1.85,0.68,3.52,0.25,2.54,1.22,5.05,1.07
CC1=C(C(=O)Nc2ccc3[nH]ncc3c2)C(c2ccc3ccccc3c2)CC(=O)N1 (stereo not given),-3.47,0.76,4.95,-0.2,2.46,2.14,0.85,-1.65,3.39,-2.35,-2.6,2.56,3.94,3.48,12.3,3.47,14.9,3.89,17.1,5.08
CCn1c(-c2nonc2N)nc2c(C#CC(C)(C)O)nc(OC[C@@H](N)c3ccccc3)cc21,14.1,-5.15,1.43,3.89,36.3,-1.93,0.72,87,87.7,90.8,91.4,-1.82,1.65,0.8,-0.27,1.41,0.68,0.61,-0.28,0.08
O=C1NC(=O)C(c2ccc(Cl)cc2)=C1Nc1ccc(Cl)c(C(=O)O)c1,-0.4,-2.53,2.15,-1.89,-1.88,-3.46,-2.5,0.14,0.32,13.1,-0.68,2.02,-2.33,-0.65,1.82,1.3,4.53,1.18,1.68,0.69
